{"source": "PubChem BioAssay AID1645854", "about": "(Buhrlage Lab, Dana-Farber Cancer Institute and Novartis …, 2021)", "note": "About 140 (0.3%) of roughly 47,000 compounds were called active. The entries come from a sample that favours actives as a whole. Values without a mark were called inactive. Rule as the data show it: active = inhibition above about 30%; inactive = the rest."}
{"biological_target": "Ubiquitin carboxyl-terminal hydrolase 7 (Homo sapiens) (UniProt Q93009)", "sequence (Q93009 whole entry, looked up)": "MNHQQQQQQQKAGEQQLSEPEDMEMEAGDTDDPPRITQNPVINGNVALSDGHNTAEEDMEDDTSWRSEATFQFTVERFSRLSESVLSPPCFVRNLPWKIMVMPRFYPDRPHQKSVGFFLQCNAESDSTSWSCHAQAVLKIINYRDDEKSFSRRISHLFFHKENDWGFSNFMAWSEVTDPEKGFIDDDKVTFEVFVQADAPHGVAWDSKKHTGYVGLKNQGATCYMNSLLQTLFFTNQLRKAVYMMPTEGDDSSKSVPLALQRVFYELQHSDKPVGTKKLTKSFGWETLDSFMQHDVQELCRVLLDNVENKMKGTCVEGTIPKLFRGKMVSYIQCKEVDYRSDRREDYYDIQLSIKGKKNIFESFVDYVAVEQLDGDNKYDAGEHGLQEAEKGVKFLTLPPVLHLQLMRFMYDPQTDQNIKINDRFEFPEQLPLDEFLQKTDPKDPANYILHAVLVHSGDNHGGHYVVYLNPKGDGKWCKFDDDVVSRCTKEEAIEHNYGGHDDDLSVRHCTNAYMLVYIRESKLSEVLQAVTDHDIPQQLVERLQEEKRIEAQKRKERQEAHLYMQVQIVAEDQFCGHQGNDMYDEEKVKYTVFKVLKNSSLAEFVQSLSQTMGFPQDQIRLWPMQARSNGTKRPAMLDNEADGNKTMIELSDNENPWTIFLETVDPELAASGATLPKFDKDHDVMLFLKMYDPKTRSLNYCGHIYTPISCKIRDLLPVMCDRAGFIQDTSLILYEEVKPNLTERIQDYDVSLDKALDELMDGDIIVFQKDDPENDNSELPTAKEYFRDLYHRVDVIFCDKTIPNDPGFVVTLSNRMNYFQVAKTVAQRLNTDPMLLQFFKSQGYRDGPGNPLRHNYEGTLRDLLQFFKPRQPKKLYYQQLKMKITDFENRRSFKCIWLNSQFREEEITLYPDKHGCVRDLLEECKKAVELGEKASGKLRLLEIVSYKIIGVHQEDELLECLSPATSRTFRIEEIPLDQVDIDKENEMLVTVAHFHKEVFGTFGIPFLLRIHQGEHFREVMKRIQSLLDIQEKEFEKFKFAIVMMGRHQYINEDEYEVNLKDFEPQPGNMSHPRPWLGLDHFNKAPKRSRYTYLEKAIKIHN", "test": "inhibitors of human USP7 deubiquitinase (AID 1645854)", "conditions": "purified USP7, Ub-rhodamine cleavage fluorescence; at 20 µM; active compounds read high"}
{"smiles": "Cc1cc(CN2CCN(S(C)(=O)=O)CC(C(=O)N(C)C)C2)no1", "note": "(centres undefined)", "inhibition": "0.0126%"}
{"smiles": "O=C1CCC2C(c3ccc4c(c3)OCO4)CC1N2Cc1ccccc1", "note": "(centres undefined)", "inhibition": "-3.81%"}
{"smiles": "COCCn1cnc2c1c(=O)n(CC(=O)Nc1c(C)cc(C)cc1C)c(=O)n2Cc1ccccc1", "inhibition": "0.0199%"}
{"smiles": "CCN(c1ccccc1)S(=O)(=O)c1ccc2c(c1)OC(C)CN2C(C)=O", "note": "(centres undefined)", "inhibition": "-10.2%"}
{"smiles": "Cc1ccc(C)c(N(C)C(=O)c2cccc3c2SCCC3=O)c1", "inhibition": "-2.51%"}
{"smiles": "CCc1ccccc1NC(=O)COc1nsnc1N1CCOCC1", "inhibition": "-0.647%"}
{"smiles": "C=C1CCC2[C@](C)(CCC[C@]2(C)C(=O)OC)[C@H]1CCc1ccoc1CNCC(=O)O", "note": "(some centres undefined)", "inhibition": "1.95%"}
{"smiles": "CC(C)Cc1cc(-c2nn3c(-c4ccccc4Cl)nnc3s2)n[nH]1", "inhibition": "7.86%"}
{"smiles": "COc1ccccc1CNS(=O)(=O)c1ccc2c(c1)C(=O)N(C)c1ncccc1O2", "inhibition": "1.09%"}
{"smiles": "CC(C)CCN1C[C@H]2CCN(C(=O)c3cnccn3)CC[C@H]2S1(=O)=O", "inhibition": "-4.49%"}
{"smiles": "Cc1ccccc1COC(=O)C1CCN(C2=NS(=O)(=O)c3ccccc32)CC1", "inhibition": "-0.994%"}
{"smiles": "COc1ccc(-c2cnc(N(C)C)nc2C2CCCCN2)cc1", "note": "(centres undefined)", "inhibition": "-4.92%"}
{"smiles": "CCOC(=O)c1noc2nc(C)n(Cc3nc(-c4ccccc4)oc3C)c(=O)c12", "inhibition": "1.79%"}
{"smiles": "CCN1CCN(Cc2nc3nc(C)cc(N4CCCC4)n3n2)CC1", "inhibition": "0.109%"}
{"smiles": "CC(=O)N1CCCn2c(nc(CNC(=O)c3cnn(C)c3)cc2=O)C1", "inhibition": "6.8%"}
{"smiles": "CC(C)NC(=O)N1CC[C@H]2COC(=O)N(Cc3ccccc3)[C@@H]2C1", "inhibition": "3.45%"}
{"smiles": "CN(Cc1ccccn1)C(=O)c1cc(-c2ccn(C)n2)n2ccccc12", "inhibition": "-10.8%"}
{"smiles": "CC(C)CCNC(=O)C(=O)c1cn(CC(=O)N2CCCC2)c2ccccc12", "inhibition": "-9.94%"}
{"smiles": "O=S(=O)(c1cc(-c2noc(C3CC3)n2)cs1)N1CCc2ccccc21", "inhibition": "7.51%"}
{"smiles": "CC(C)Cc1nnc(NC(=O)c2cc(=O)[nH]c3ccccc23)s1", "inhibition": "-0.0201%"}
{"smiles": "Cc1cccc(NC(=O)Cc2nc(C)c(C(=O)NC3CC3)s2)c1C", "inhibition": "-0.0337%"}
{"smiles": "Cc1ccc(-c2cn3ccn(-c4ccc(C)cc4C)c(=O)c3n2)cc1", "inhibition": "6.15%"}
{"smiles": "O=C(CCc1ccccc1)N1C[C@@H]2OCC(=O)N(C3CCOCC3)[C@H]2C1", "inhibition": "10.2%"}
{"smiles": "COc1ccc(CC(=O)N2CCC3(CC2)OC(C(=O)NCC(C)C)Cn2ccnc23)cc1", "note": "(centres undefined)", "inhibition": "-0.841%"}
{"smiles": "O=C(c1cc(=O)[nH]c2ccccc12)N1CCN(Cc2cn3ccccc3n2)CC1", "inhibition": "-8.75%"}
{"smiles": "O=C(Cc1ccccc1)Nc1ccc(-c2nc3cnccc3o2)c(O)c1", "inhibition": "31.5% (active)"}
{"smiles": "Cc1csc(C2(NC(=O)Cc3cc(C)on3)CCCC2)n1", "inhibition": "-8.11%"}
{"smiles": "O=C(Nc1ccc(-c2nc3cnccc3o2)c(O)c1)c1ccc(-c2ccccc2)cc1", "inhibition": "5.05%"}
{"smiles": "Cn1cc(C2=CCN(S(=O)(=O)c3cccc4cccnc34)CC2)c2cccnc21", "inhibition": "-2.34%"}
{"smiles": "COc1ccc(CC(=O)N2CCCCC2c2ccc3c(=O)n(C)c(=O)n(C)c3n2)cc1", "note": "(centres undefined)", "inhibition": "0.092%"}
{"smiles": "CN1CCN(c2ccc(CNS(=O)(=O)c3cccc(F)c3)cc2)CC1", "inhibition": "3.64%"}
{"smiles": "CCCc1cc(=O)oc2cc(OCC(=O)NCc3ccc(OC)cc3)ccc12", "inhibition": "1.51%"}
{"smiles": "CNS(=O)(=O)c1ccc(CNC(=O)c2cc(-c3ccc(C)cc3)no2)cc1", "inhibition": "4.58%"}
{"smiles": "O=C(Cc1ccccc1)N1CCN(c2cc(C(F)(F)F)nc3ccccc23)CC1", "inhibition": "6.33%"}
{"smiles": "O=C(CC1(O)C(=O)N(CCc2ccccc2)c2ccc(Cl)cc21)c1ccc2c(c1)OCCO2", "note": "(centres undefined)", "inhibition": "5.91%"}
{"smiles": "Cc1nc2sccn2c1CN1C[C@@H](c2ccccn2)[C@@]2(CCCCC(=O)N2)C1", "inhibition": "5.2%"}
{"smiles": "Cc1cccc(NC(=O)CCc2nnc3ccc(NCc4ccc5c(c4)OCO5)nn23)n1", "inhibition": "-2.6%"}
{"smiles": "CNc1nc(C2CCN(C(=O)c3ccc4c(c3)OCCO4)C2)nc2c1CN(C)CC2", "note": "(centres undefined)", "inhibition": "-10.6%"}
{"smiles": "Cc1ccccc1CNC(=O)CCc1nc2ccccc2c(=O)n1C", "inhibition": "-6.78%"}
{"smiles": "CC1(C)CCc2c(cc(OCC(=O)NCC(=O)O)c3c4c(c(=O)oc23)CCC4)O1", "inhibition": "8.33%"}
{"smiles": "Cn1c(SCc2ccc(Cl)cc2)nnc1-c1ccc2c(c1)OCCO2", "inhibition": "-49.5%"}
{"smiles": "O=C(Nc1cc(C(F)(F)F)ccc1-n1cnc2ccccc21)c1ccc(S(=O)(=O)N2CCCCC2)cc1", "inhibition": "12.8%"}
{"smiles": "C[C@H](NC(=O)[C@@H]1Cc2c([nH]c3ccccc23)C2c3ccccc3C(=O)N21)C(=O)NC1CC1", "note": "(some centres undefined)", "inhibition": "-18.8%"}
{"smiles": "CC1CCc2nc3ccccc3c(C(=O)OCC(=O)Nc3ccc4ccccc4c3)c2C1", "note": "(centres undefined)", "inhibition": "-6.5%"}
{"smiles": "CC1=NOC(CNS(=O)(=O)c2cc(C)ccc2C)C1", "note": "(centres undefined)", "inhibition": "-0.759%"}
{"smiles": "Cc1cn(C)c(C2CCCN2C(=O)c2cc(C)nc3onc(C)c23)n1", "note": "(centres undefined)", "inhibition": "-2.53%"}
{"smiles": "Cc1nnc(-c2cnn(C)c2N)n1CC1CCCO1", "note": "(centres undefined)", "inhibition": "-0.964%"}
{"smiles": "CCc1ccc(-n2nnc(C(=O)Nc3nnc(CC)s3)c2C)cc1", "inhibition": "0.00527%"}
{"smiles": "Cc1ccc(-c2cc(=O)oc(-c3ccc(Br)cc3)n2)cc1", "inhibition": "4.33%"}
{"smiles": "O=C(NCc1cccnc1)c1cc(-c2ccncc2)n(-c2ccc(F)cc2)n1", "inhibition": "0.279%"}
{"smiles": "COCCN1C(=O)Cc2c(C)nc(C3(C)CCCN(c4ccnc(C)n4)C3)nc21", "note": "(centres undefined)", "inhibition": "-0.762%"}
{"smiles": "Cc1cc(C)n2nc(C(=O)N3CCCC(Cc4[nH]ncc4C)C3)cc2n1", "note": "(centres undefined)", "inhibition": "-0.00929%"}
{"smiles": "CCOc1ccc(NC(=O)Cn2c(=O)n(CCC(=O)N3CCc4ccccc4C3)c(=O)c3ccccc32)cc1", "inhibition": "3.17%"}
{"smiles": "Cc1ccc(NS(=O)(=O)c2cc(-c3[nH]ncc3C(=O)N3CCCC3)oc2C)cc1F", "inhibition": "-40.8%"}
{"smiles": "c1cnc(N2CCC3(CCN(Cc4ccc5c(c4)OCO5)CC3)C2)nc1", "inhibition": "6.59%"}
{"smiles": "Cc1ccccc1Nc1nccc(C2CCCN(C(=O)C3(c4ccccc4)CC3)C2)n1", "note": "(centres undefined)", "inhibition": "-0.199%"}
{"smiles": "O=C(CSc1ncnc2c1sc1cccc(F)c12)N1CCCCCC1", "inhibition": "-136%"}
{"smiles": "O=C1CC(CNS(=O)(=O)c2cccc(Cl)c2)CN1c1ccccc1", "note": "(centres undefined)", "inhibition": "-3.38%"}
{"smiles": "Cc1ccc(C(=O)N2CC(=O)N(Cc3ccc(Cl)cc3)CC(O)C2)cc1", "note": "(centres undefined)", "inhibition": "-42.1%"}
{"smiles": "CC(Nc1nnc(Cc2ccccc2)c(=O)[nH]1)c1ccccc1", "note": "(centres undefined)", "inhibition": "19.7%"}
{"smiles": "COc1cccc(CC(NC(C)=O)C(=O)NC2CCN(C(=O)C3CCCCC3)CC2)c1", "note": "(centres undefined)", "inhibition": "5.13%"}
{"smiles": "COc1cccc(CN2CCCC2c2noc(C3CC3)n2)c1", "note": "(centres undefined)", "inhibition": "0.378%"}
{"smiles": "Cc1ccc(S(=O)(=O)N2CCN(C(=O)CN3CCc4ccccc43)CC2)cc1", "inhibition": "-5.22%"}
{"smiles": "O=C1[C@H]2Cc3c([nH]c4ccccc34)CN2C(=O)CN1CC(O)c1ccccc1", "note": "(some centres undefined)", "inhibition": "-145%"}
